# Laboratory results: ChEMBL document CHEMBL1201862, “PubChem BioAssay data set” (2004)
# Screen size: about 400,000 compounds; about 2,100 (0.53%) were called active. Not shown: some 14% with an inconclusive outcome. The rule behind the calls is not given here. This excerpt belongs to a sample that is enriched for actives.
# Target: Ataxin-2 (Homo sapiens) (UniProt Q99700)
# Experiment: qHTS for Inhibitors of ATXN expression.
# Type: functional
# Chain of Ataxin-2 (Homo sapiens) (Q99700 whole entry): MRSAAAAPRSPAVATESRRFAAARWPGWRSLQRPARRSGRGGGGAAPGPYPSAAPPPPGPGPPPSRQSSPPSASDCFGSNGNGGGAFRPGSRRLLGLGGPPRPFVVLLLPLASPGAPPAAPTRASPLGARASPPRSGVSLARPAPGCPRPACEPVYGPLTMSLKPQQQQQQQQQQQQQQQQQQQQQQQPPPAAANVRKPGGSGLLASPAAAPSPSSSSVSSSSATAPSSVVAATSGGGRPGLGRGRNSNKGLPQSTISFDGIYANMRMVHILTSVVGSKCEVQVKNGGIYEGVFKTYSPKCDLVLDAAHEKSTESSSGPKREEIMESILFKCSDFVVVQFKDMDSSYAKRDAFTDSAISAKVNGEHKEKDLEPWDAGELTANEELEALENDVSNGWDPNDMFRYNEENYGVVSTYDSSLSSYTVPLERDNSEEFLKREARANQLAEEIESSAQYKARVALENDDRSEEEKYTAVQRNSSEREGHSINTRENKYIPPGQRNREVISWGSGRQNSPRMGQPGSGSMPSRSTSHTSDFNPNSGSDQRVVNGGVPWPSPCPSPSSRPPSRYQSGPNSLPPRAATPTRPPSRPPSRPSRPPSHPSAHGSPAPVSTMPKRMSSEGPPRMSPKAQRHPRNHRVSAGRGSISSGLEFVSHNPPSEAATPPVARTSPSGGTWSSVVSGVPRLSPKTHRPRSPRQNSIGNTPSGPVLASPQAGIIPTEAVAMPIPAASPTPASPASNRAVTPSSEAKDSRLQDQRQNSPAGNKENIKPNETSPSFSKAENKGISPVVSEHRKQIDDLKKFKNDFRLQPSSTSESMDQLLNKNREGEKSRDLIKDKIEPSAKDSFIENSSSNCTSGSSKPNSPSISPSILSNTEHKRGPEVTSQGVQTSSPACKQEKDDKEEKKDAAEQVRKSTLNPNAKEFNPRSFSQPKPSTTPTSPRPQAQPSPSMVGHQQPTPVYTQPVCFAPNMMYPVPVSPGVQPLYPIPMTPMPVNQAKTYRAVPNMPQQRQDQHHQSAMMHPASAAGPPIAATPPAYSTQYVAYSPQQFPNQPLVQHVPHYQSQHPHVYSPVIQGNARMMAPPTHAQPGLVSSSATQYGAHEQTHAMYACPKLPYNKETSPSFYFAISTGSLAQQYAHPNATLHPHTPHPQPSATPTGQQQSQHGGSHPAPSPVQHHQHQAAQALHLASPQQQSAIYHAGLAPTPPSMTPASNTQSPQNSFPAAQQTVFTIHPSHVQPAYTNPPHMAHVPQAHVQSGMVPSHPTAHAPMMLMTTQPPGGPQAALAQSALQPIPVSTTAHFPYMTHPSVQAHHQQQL
row,Compound,Potency
1,CCOc1ccc(CNC(=O)Nc2ccccc2)cc1,inactive
2,CC(C)N1CCc2c(sc(NC(=O)Cc3ccccc3)c2C#N)C1,inactive
3,O=C(COc1ccc(Br)cc1)NNC(=O)c1ccc(-n2cncn2)c([N+](=O)[O-])c1,inactive
4,COc1ccc(-c2c(C)c3ccc(O)c(CN4CCOCC4)c3oc2=O)cc1,inactive
5,Cc1nc2c(OCc3ccc(Cl)cc3Cl)cccn2c1N(C)Cc1cccs1,8.91 µM (active)
6,CCn1c2ccccc2c2nc3cc(C(=O)O)ccc3nc21,inactive
7,Cc1ccc2[nH]c3c(c2c1)SC(C)(C)CC3=O,inactive
8,CN1c2ccccc2C(C)(C)C12C=Nc1c(cc(N3CCOCC3)c3ccccc13)O2 (centres undefined),inactive
9,COCCn1c(=N)c(C(=O)NCC2CCCO2)cc2c(=O)n3ccccc3nc21 (centres undefined),inactive
10,Cc1cc(C)c2cc(C#N)c(SCC(=O)Nc3cc(C)on3)nc2c1,inactive
11,COc1cc2c(C#CCCO)c(-c3ccc(C#N)cc3)oc(=O)c2cc1OC,inactive
12,CCN(CC)c1ccc2cc(-c3nc(-c4ccc(OC)cc4)cs3)c(=O)oc2c1,inactive
13,COC(=O)[C@@]1(Cc2ccc(F)cc2)[C@H]2c3cc(C(=O)N(C)C)n(Cc4ccc(C)o4)c3C[C@H]2CN1C(=O)c1ccccc1,35.5 µM (active)
14,CCOc1ccc(CCNC(=O)c2cccc(NC3=NC4CS(=O)(=O)CC4S3)c2)cc1 (centres undefined),inactive
15,Cc1c(/N=C2\C=CC(=O)c3ccccc32)c(=O)n(-c2ccccc2)n1C,inactive
16,COc1ccccc1CC(=O)NC(=O)c1ccccc1O,inactive
17,COc1ccc(C(=O)N[C@H](C(=O)Nc2nc3ccccc3[nH]2)C(C)C)cc1,inactive
18,COC(=O)C1=C(C)NC(=O)NC1c1ccc(OC(=O)c2ccco2)cc1 (centres undefined),inactive
19,COc1ccc(CN2CCCC(N3CCN(c4cccc(Cl)c4)CC3)C2)cc1OC (centres undefined),inactive
20,CCS(=O)(=O)N1CCC(NC(=O)C(Cc2ccc(OC)c(OC)c2)NC(C)=O)CC1 (centres undefined),inactive
21,Cn1c2ccccc2c(=O)c2ccc(F)cc21,inactive
22,CC(C)CN(CC(C)C)S(=O)(=O)c1ccc(C(=O)Nc2sc3c(c2C(N)=O)CC(C)(C)NC3(C)C)cc1,inactive

row,Compound,Potency
1,CC(=O)Nc1ccc(S(=O)(=O)Nc2nc(C)cc(-n3nc(C)cc3C)n2)cc1,inactive
2,Cc1cc(NC2CCCCC2)n2c(n1)nc1ccccc12,inactive
3,COc1ccc(C2CC(c3ccccc3)=NN2c2ccccc2)c(C(=O)O)c1OC (centres undefined),inactive
4,COCCn1c(SCC(=O)NCc2ccc(OC)c(OC)c2)nc2ccccc21,inactive
5,COc1ccc(C#Cc2c(C=O)n(C)c3ccccc23)cc1,inactive
6,CC(Sc1ccccc1)C(=O)NN=C1CCCCCCC1 (centres undefined),inactive
7,Cc1[nH]c2ccccc2c1C(c1ccccc1)c1cccs1 (centres undefined),39.8 µM (active)
8,O=C(CCCCl)Oc1ccc2cc(-c3ccc4ccccc4n3)c(=O)oc2c1,inactive
9,Nc1ccc(N=Nc2ccc(O)cc2)c(N)n1,21.2 µM (active)
10,Cn1nnnc1SCC1=C(C(=O)O)N2C(=O)C(NC(=O)Cn3nc(C(F)F)cc3C3CC3)C2SC1 (centres undefined),inactive
11,Cc1ccc(-c2nn(-c3ccccc3)cc2/C=C(\C#N)c2cccc(C#N)c2)o1,inactive
12,CC(C)C[C@H]1COc2cccc(N3CCN(Cc4ccccc4F)CC3)c2S(=O)(=O)N1,12.6 µM (active)
13,Cc1c(C(=O)Nc2ccc3c(c2)OCCO3)sc2nc(-c3ccccc3)cn12,39.8 µM (active)
14,COc1ccc(O)c(C(=O)c2coc(=N)c(C(=O)Nc3ccc(SC(F)F)cc3)c2)c1,inactive
15,CCc1cccc(NC(=O)CCS(=O)(=O)c2ccc(Br)cc2)c1,inactive
16,Nc1c(C(=O)C2CC2)sc2nc(-c3ccccc3)cc(C(F)(F)F)c12,inactive
17,Cc1ccc(C)c(Nc2nc3nonc3nc2Nc2cccc(C)c2C)c1,10 µM (active)
18,CC(C)CC1C(=O)N(Cc2cn(Cc3ccco3)nn2)CCS(=O)(=O)N1Cc1ccc(-c2ccc(F)nc2)cc1 (centres undefined),25.1 µM (active)
19,CCc1cc2c(CN3CCN(Cc4ccccc4)CC3)cc(=O)oc2cc1O,inactive
20,Cc1ccc(-n2nc3c(=O)n(CC(=O)NC4CCCCC4)nc(C)c3c2C)cc1,inactive
21,O=C(CN1C(=O)/C(=C/c2ccccc2F)Oc2ccccc21)N1CCN(c2ccccn2)CC1,inactive
22,CCCCCn1c(-c2cccc(C)c2)nc2ccccc21,35.5 µM (active)

row,Compound,Potency
1,NC(=NOC(=O)Cc1ccccc1[N+](=O)[O-])c1cccc(Br)c1,inactive
2,CCN=C(S)N1CCN(S(=O)(=O)c2ccc(C)c(C)c2)CC1,inactive
3,Cc1ccccc1CS(=O)(=O)c1nnc([C@H](Cc2ccccc2)NC(=O)OC(C)(C)C)o1,35.5 µM (active)
4,CC(=O)N1CCSc2ccc(S(=O)(=O)N3CCC(C)CC3)cc21,inactive
5,COC(=O)c1ccc(NC(=O)c2cccc(C)c2)cc1,inactive
6,COc1ccccc1-c1nnc(-c2ccc(C)cc2)o1,inactive
7,CCc1ccc(N(C(=O)c2ccco2)C(C(=O)NC2CCCC2)c2ccncc2)cc1 (centres undefined),inactive
8,CC(C)c1ccc(NC(=O)c2cc(S(=O)(=O)NCc3ccccc3Cl)ccc2F)cc1,28.2 µM (active)
9,Cc1c(C=O)c(C=O)c(C)n1Cc1ccccc1,35.5 µM (active)
10,COc1cccc(Cc2nc3ccccc3nc2SCC(=O)NCCc2ccccc2)c1,35.5 µM (active)
11,CN(C)S(=O)(=O)c1ccc(Cl)c(NC(=O)COC(=O)CNS(=O)(=O)c2c(F)cccc2F)c1,inactive
12,COc1ccc(-c2c(C)c3ccc(O)c(CN4CCN(C)CC4)c3oc2=O)cc1OC,inactive
13,O=C(O)C1Sc2nc(O)sc2C2c3ccc(O)cc3OC(=O)C12 (centres undefined),inactive
14,O=C1OCCN1C(=O)[C@H]1[C@H](c2ccc(F)cc2)C(c2cccc(Cl)c2)=NN1c1ccccc1,inactive
15,C=CCN(c1ccccc1)S(=O)(=O)c1cccc(C(=O)Oc2ccc3c(C)cc(=O)oc3c2)c1,inactive
16,CN(c1ccccc1)c1ccc(/C=C/[N+](=O)[O-])cc1,25.1 µM (active)
17,O=c1nc2n(-c3ccccc3F)c3ccccc3cc-2c(=O)[nH]1,inactive
18,CCN(CC)C(=O)[C@H]1CC(CC(=O)NCc2cccc(C(F)(F)F)c2)C(=O)N2CCc3c([nH]c4ccccc34)[C@]12C (some centres undefined),22.4 µM (active)
19,NC[C@H](Cc1ccccc1)NCCc1cc(C(F)(F)F)cc(C(F)(F)F)c1,39.8 µM (active)
20,Cc1cc(=O)oc2cc(NS(=O)(=O)c3ccccc3)ccc12,inactive
